Test results reported in PubChem BioAssay (EPA / NIEHS).
Values joined by “and” are separate entries in the source; they are usually repeats but may differ in a detail not shown here. Equal values may be shown once. Inconclusive results are not listed. Some compounds were tested as several samples or in several runs, with calls that do not always agree. Active and inactive are the calls of the source. How the source made its calls, unless noted: active means hit-call score of the fitted dose curve at least 0.9, where 1 is the maximum; inactive means score below 0.9.

Key:
[1] = target: human RAR-related Orphan Receptor gamma (RORg), RORC (gene 6097) (UniProt P51449); test: ATG_RORg_TRANS: Attagene TRANS-FACTORIAL HepG2 Assay for human RAR-related Orphan Receptor gamma (RORg) (AID 2283011; active means hit-call score of the fitted dose curve at least 0.9, where 1 is the maximum)
Summary of the method: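 Readout: reporter transcript induction (RT-PCR, fluorescent primer extension, capillary electrophoresis) after 24 h compound exposure of transiently transfected HepG2 cells carrying a RORg-Gal4 chimera and GAL4-UAS reporters; DMSO served as baseline, with increasing signal fitted.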

[2] = target: Retinoic acid receptor RXR-alpha (Homo sapiens) (UniProt P19793); test: ATG_RXRa_TRANS: Attagene TRANS-FACTORIAL HepG2 Assay for human Retinoid X Receptor alpha (RXRa) (AID 2283012; active means hit-call score of the fitted dose curve at least 0.9, where 1 is the maximum)
Summary of the method: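 Measures exogenous chimeric NR-GAL4 activity in transfected HepG2 liver cells after 24 h of dosing. Induced reporter mRNA was detected by RT-PCR with capillary electrophoresis, and gain of signal was analysed against DMSO.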

[3] = read-out: E-selectin (Homo sapiens) (UniProt P16581); test: BSK_3C_Eselectin: BioMAP Diversity Plus: 3C Assay for Eselectin Biomarker Activity (AID 2283015); settings: primary human endothelial cells (HUVEC); actives raise or lower the signal;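 on outcome: cell surface E-selectin protein quantified by ELISA 24 h after dosing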
Summary of the method: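 Primary human umbilical vein endothelial cells (3C system) were dosed with chemical and cell-surface E-selectin measured by ELISA 24 h later. Bidirectional curve fitting used DMSO as negative control and baseline.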

[4] = read-out: Interleukin-1 alpha (IL1a), IL1A (gene 3552); test: BSK_BE3C_IL1a: BioMAP Diversity Plus: BE3C Assay for Interleukin-1 alpha (IL1a) Biomarker Activity (AID 2283016); settings: primary human bronchial epithelial cells; actives raise or lower the signal
Summary of the method: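 Signal from IL-1a ELISA, taken 24 h after chemical dosing of human bronchial epithelial cells, is compared with DMSO as baseline using bidirectional curve fitting.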

[5] = read-out: Monocyte Chemoattractant Protein-1 (MCP1), CCL2 (gene 6347); test: BSK_3C_MCP1: BioMAP Diversity Plus: 3C Assay for Monocyte Chemoattractant Protein-1 (MCP1) Biomarker Activity (AID 2283017); settings: primary human endothelial cells (HUVEC); actives raise or lower the signal
Summary of the method: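 Primary human umbilical vein endothelial cells (3C system) were exposed to test chemical for 24 h, after which MCP-1 was quantified by ELISA. Activity was fitted bidirectionally against DMSO as negative control and baseline.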

[6] = read-out: Human Leukocyte Antigen - DR isotype (HLADR), HLA-DRA (gene 3122); test: BSK_3C_HLADR: BioMAP Diversity Plus: 3C Assay for Human Leukocyte Antigen - DR isotype (HLADR) Biomarker Activity (AID 2283019); settings: primary human endothelial cells (HUVEC); actives raise or lower the signal;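 on outcome: ELISA of cell-surface HLA-DR on HUVEC 24 h after dosing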
Summary of the method: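 Primary human umbilical vein endothelial cells (3C system) were dosed with compound and cell-surface HLA-DR was quantified by ELISA at 24 h. Activity was fitted bidirectionally against DMSO as negative control and baseline.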

[7] = read-out: Monokine induced gamma interferon (MIG), CXCL9 (gene 4283); test: BSK_3C_MIG: BioMAP Diversity Plus: 3C Assay for Monokine induced gamma interferon (MIG) Biomarker Activity (AID 2283021); settings: primary human endothelial cells (HUVEC); actives raise or lower the signal;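 on AC50: MIG protein level measured by immunoassay in the treated endothelial cultures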
Summary of the method: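 Endothelial primary cells (human umbilical vein) are dosed with test chemical in the 3C system. MIG levels are measured by ELISA at 24 h and fitted in both directions relative to DMSO.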

[8] = BSK_3C_SRB: Viability Assessment in the BioMAP Diversity Plus: 3C Assay (AID 2283023); settings: primary human endothelial cells (HUVEC);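 further: fitted both ways against DMSO so a hit may be signal rise or drop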
Summary of the method: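 Primary human umbilical vein endothelial cells in the 3C system were read 24 h after compound dosing. Total protein was stained with 0.1% sulforhodamine B after 10% TCA fixation and read at 560 nm, with bidirectional fitting against DMSO as baseline.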

[9] = read-out: Matrix Metallopeptidase 1 (MMP1), MMP1 (gene 4312); test: BSK_BE3C_MMP1: BioMAP Diversity Plus: BE3C Assay for Matrix Metallopeptidase 1 (MMP1) Biomarker Activity (AID 2283024); settings: primary human bronchial epithelial cells; actives raise or lower the signal
Summary of the method: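 MMP1 signal, measured by ELISA after a 24 h chemical exposure of human primary bronchial epithelial cells, is analysed with bidirectional fitting using DMSO as negative control.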

[10] = BSK_3C_Vis: BioMAP Diversity Plus: 3C Assay for Morphology Visualization (AID 2283025); settings: primary human endothelial cells (HUVEC);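 further: fitted both ways so gain or loss versus DMSO counts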
Summary of the method: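 Morphology read by light microscopy serves as a background control for the multiplexed 3C assay in human umbilical vein endothelial cells, taken 24 h after dosing, with DMSO as the negative control and bidirectional curve fitting.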

[11] = read-out: Pselectin, SELP (gene 6403); test: BSK_4H_Pselectin: BioMAP Diversity Plus: 4H Assay for Pselectin Biomarker Activity (AID 2283026); settings: primary human endothelial cells (HUVEC); actives raise or lower the signal
Summary of the method: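 Endothelial primary cells (human umbilical vein) are dosed, incubated 24 h, and assayed for surface P-selectin by ELISA; responses in either direction are fitted relative to the DMSO negative control.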

[12] = BSK_4H_SRB: Viability Assessment in the BioMAP Diversity Plus: 4H Assay (AID 2283027); settings: primary human endothelial cells (HUVEC);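 further: cells exposed to compound for 24 h before staining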;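 on AC50: curves fitted both ways versus DMSO so AC50 may be loss or gain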
Summary of the method: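 HUVEC, 24 h post-dose; 10% TCA fix, 0.1% SRB stain, A560 nm. Total protein = overt cytotoxicity, parallel to biomarker read. Bidirectional fit vs DMSO baseline.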

[13] = BSK_BE3C_SRB: Viability Assessment in the BioMAP Diversity Plus: BE3C Assay (AID 2283028); settings: primary human bronchial epithelial cells;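 on AC50: fitted both ways so AC50 may mark signal gain or loss versus DMSO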
Summary of the method: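 Human primary bronchial epithelial cells were exposed to test chemicals for 24 h. Total protein in parallel cultures was then measured by staining with 0.1% sulforhodamine B after 10% TCA fixation, with absorbance read at 560 nm. Activity was fitted bidirectionally against DMSO.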

[14] = read-out: Thrombomodulin, THBD (gene 7056); test: BSK_3C_Thrombomodulin: BioMAP Diversity Plus: 3C Assay for Thrombomodulin Biomarker Activity (AID 2283029); settings: primary human endothelial cells (HUVEC); actives raise or lower the signal
Summary of the method: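 Endothelial cells from umbilical vein are dosed with test chemical and incubated 24 h. Thrombomodulin is then quantified by ELISA, with DMSO serving as negative control and activity baseline.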

[15] = read-out: Urokinase-type plasminogen activator receptor (uPAR), PLAUR (gene 5329); test: BSK_4H_uPAR: BioMAP Diversity Plus: 4H Assay for Urokinase-type plasminogen activator receptor (uPAR) Biomarker Activity (AID 2283030); settings: primary human endothelial cells (HUVEC); actives raise or lower the signal
Summary of the method: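 Primary human umbilical vein endothelial cells were exposed to chemical for 24 h before cell-surface uPAR was quantified by ELISA. Activity was fitted bidirectionally against the DMSO negative control baseline.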

[16] = target: human Retinoid X Receptor beta (RXRb), RXRB (gene 6257) (UniProt P28702); test: ATG_RXRb_TRANS: Attagene TRANS-FACTORIAL HepG2 Assay for human Retinoid X Receptor beta (RXRb) (AID 2283013; active means hit-call score of the fitted dose curve at least 0.9, where 1 is the maximum)
Summary of the method: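 Chimeric receptor-Gal4 activity was assessed in transiently transfected human HepG2 cells after 24 h exposure. Transcripts from GAL4-UAS reporters were quantified by fluorescent RT-PCR and capillary electrophoresis, with DMSO as negative control and baseline.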

[17] = target: human Thyroid Receptor alpha (THRa1), THRA (gene 7067) (UniProt P10827); test: ATG_THRa1_TRANS: Attagene TRANS-FACTORIAL HepG2 Assay for human Thyroid Receptor alpha (THRa1) (AID 2283014; active means hit-call score of the fitted dose curve at least 0.9, where 1 is the maximum)
Summary of the method: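 HepG2 cells transiently transfected with multiplexed GAL4-UAS reporter units for exogenous chimeric THRa1-Gal4; reporter mRNA measured 24 h after dosing by RT-PCR, 6-FAM labelling, HpaI digestion and capillary electrophoresis. Gain-of-signal fitted versus DMSO baseline.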

[18] = target: human Vitamin D Receptor (VDR), VDR (gene 7421) (UniProt P11473); test: ATG_VDR_TRANS: Attagene TRANS-FACTORIAL HepG2 Assay for human Vitamin D Receptor (VDR) (AID 2283022; active means hit-call score of the fitted dose curve at least 0.9, where 1 is the maximum)
Summary of the method: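 HepG2 cells were transiently transfected with multiple GAL4-UAS reporter units, so signal reflects exogenous chimeric receptor-Gal4 activity. After 24 h compound exposure, reporter mRNA was measured by RT-PCR, fluorescent labelling and capillary electrophoresis, fitted for gain of signal versus DMSO.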

[19] = read-out: Interleukin-8 (IL8), CXCL8 (gene 3576); test: BSK_3C_IL8: BioMAP Diversity Plus: 3C Assay for Interleukin-8 (IL8) Biomarker Activity (AID 2283020); settings: primary human endothelial cells (HUVEC); actives raise or lower the signal
Summary of the method: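 Endothelial primary cells of human umbilical vein origin are dosed with chemical; after 24 h the IL-8 biomarker is measured by ELISA, and concentration–response is fitted in both directions versus DMSO.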

Chain of Retinoic acid receptor RXR-alpha (Homo sapiens) (P19793 whole entry, looked up, the tested form may be a part): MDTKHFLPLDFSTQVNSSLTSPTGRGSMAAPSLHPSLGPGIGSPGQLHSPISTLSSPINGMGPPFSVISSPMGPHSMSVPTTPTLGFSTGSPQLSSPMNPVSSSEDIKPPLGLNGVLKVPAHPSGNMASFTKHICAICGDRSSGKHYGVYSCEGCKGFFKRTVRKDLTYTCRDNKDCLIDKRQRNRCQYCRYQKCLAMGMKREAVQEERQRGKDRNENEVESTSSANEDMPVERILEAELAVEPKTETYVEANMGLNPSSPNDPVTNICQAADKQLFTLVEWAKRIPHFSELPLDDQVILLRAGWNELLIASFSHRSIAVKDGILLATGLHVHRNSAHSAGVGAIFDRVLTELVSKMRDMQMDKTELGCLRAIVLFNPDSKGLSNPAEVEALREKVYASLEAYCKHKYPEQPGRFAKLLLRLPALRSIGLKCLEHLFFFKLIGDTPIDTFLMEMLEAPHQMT
Chain of human Retinoid X Receptor beta (RXRb), RXRB (gene 6257) (P28702 whole entry, looked up, the tested form may be a part): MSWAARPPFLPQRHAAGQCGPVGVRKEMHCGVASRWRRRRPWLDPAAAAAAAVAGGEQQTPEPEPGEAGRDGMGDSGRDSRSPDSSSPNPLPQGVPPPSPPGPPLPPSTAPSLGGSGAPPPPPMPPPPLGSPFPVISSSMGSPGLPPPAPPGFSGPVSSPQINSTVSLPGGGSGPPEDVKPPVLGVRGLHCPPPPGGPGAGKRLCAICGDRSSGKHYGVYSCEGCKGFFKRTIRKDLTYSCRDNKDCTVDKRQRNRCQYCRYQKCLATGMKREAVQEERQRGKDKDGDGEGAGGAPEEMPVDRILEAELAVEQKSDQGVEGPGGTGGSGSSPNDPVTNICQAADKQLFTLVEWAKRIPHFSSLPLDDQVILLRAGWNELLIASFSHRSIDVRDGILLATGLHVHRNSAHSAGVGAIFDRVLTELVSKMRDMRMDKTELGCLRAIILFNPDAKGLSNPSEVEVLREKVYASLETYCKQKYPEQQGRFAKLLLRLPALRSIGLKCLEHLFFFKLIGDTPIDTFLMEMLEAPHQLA
Chain of human RAR-related Orphan Receptor gamma (RORg), RORC (gene 6097) (P51449 whole entry, looked up, the tested form may be a part): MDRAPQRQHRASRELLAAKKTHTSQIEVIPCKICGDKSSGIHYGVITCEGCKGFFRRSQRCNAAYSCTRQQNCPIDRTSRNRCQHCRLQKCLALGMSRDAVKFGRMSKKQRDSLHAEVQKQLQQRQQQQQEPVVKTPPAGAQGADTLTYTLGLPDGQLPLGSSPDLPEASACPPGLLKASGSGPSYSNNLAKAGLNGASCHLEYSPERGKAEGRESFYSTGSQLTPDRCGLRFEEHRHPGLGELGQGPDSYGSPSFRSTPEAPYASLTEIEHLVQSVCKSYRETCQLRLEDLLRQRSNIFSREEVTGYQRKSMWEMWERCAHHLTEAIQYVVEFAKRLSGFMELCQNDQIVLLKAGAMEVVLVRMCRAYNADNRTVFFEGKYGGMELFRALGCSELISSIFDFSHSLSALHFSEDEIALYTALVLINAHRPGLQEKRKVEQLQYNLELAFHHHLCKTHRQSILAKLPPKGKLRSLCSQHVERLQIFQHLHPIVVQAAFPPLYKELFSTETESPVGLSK
Chain of E-selectin (Homo sapiens) (P16581 whole entry, looked up): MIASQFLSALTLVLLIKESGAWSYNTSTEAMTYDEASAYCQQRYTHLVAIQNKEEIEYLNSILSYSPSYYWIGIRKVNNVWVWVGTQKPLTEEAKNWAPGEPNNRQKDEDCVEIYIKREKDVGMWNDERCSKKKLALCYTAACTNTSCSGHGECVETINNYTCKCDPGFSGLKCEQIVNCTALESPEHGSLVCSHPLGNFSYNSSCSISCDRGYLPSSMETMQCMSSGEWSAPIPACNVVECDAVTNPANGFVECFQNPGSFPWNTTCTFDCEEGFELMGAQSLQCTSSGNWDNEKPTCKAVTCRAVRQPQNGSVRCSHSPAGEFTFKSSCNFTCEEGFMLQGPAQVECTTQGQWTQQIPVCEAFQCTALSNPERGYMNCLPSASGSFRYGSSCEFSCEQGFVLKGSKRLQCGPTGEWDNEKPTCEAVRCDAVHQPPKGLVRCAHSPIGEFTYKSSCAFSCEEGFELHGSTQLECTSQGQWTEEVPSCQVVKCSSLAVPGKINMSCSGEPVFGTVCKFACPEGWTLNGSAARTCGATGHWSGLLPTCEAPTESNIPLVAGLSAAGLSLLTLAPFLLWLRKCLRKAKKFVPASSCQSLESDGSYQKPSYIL
Chain of human Thyroid Receptor alpha (THRa1), THRA (gene 7067) (P10827 whole entry, looked up, the tested form may be a part): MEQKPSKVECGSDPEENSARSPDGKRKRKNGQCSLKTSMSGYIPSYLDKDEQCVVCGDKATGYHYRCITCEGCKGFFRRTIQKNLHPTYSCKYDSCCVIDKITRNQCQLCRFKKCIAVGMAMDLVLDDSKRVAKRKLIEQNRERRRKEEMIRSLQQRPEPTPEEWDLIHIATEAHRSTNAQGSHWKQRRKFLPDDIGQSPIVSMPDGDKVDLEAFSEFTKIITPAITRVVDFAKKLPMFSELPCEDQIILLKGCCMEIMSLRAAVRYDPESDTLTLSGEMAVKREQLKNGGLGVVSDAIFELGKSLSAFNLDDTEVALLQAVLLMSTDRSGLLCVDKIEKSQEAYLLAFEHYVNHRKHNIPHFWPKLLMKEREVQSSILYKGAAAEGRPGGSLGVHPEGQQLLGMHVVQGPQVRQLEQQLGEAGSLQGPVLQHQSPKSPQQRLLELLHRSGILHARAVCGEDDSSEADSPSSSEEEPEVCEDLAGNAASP
Chain of human Vitamin D Receptor (VDR), VDR (gene 7421) (P11473 whole entry, looked up, the tested form may be a part): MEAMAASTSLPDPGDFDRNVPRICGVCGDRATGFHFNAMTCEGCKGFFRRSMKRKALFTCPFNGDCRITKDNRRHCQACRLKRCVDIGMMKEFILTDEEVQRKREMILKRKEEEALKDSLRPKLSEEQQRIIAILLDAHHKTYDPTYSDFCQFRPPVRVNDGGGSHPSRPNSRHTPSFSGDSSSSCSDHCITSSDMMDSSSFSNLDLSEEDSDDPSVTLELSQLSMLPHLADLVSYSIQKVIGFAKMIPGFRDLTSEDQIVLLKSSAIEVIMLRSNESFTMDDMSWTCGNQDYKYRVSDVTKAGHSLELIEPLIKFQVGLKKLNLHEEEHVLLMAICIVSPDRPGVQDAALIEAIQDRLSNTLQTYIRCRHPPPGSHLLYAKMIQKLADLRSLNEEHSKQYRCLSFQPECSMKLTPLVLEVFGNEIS

Clc1cc(Cl)c2c(c1)N=C1CCCCCN1C2
outcome [1]: inactive | outcome [2]: inactive | outcome [3]: inactive | outcome [4]: inactive | outcome [5]: inactive | outcome [6]: inactive | outcome [7]: inactive | outcome [8]: inactive | outcome [9]: inactive | outcome [10]: inactive | outcome [11]: inactive | outcome [12]: inactive | outcome [13]: inactive | outcome [14]: inactive | outcome [15]: inactive

CCCCOC(=O)c1ccc(O)cc1
outcome [2]: inactive | AC50 [16]: 26.9 µM (active) and 26.4 µM (active) | outcome [16]: inactive | outcome [17]: inactive | outcome [3]: inactive | outcome [4]: inactive | outcome [5]: inactive | outcome [6]: inactive | outcome [7]: inactive | outcome [18]: inactive | outcome [8]: inactive | outcome [9]: inactive | outcome [10]: inactive | outcome [11]: inactive | outcome [12]: inactive | outcome [13]: inactive | outcome [15]: inactive

O=C(O)c1ccccc1-n1cc(C(=O)O)c(=O)c2cc(Nc3c(F)cc(F)cc3Cl)c(Cl)cc21
outcome [1]: inactive | outcome [17]: inactive | outcome [3]: inactive | outcome [4]: inactive | outcome [5]: inactive | outcome [6]: inactive | outcome [7]: inactive | outcome [8]: inactive | outcome [9]: inactive | outcome [10]: inactive | outcome [11]: inactive | outcome [13]: inactive | outcome [14]: inactive | outcome [15]: inactive

Cc1cccc2ccccc12
outcome [1]: inactive | outcome [2]: inactive | outcome [16]: inactive | outcome [17]: inactive | outcome [3]: inactive | outcome [4]: inactive | outcome [5]: inactive | outcome [6]: inactive | outcome [19]: inactive | outcome [7]: inactive | outcome [18]: inactive | outcome [8]: inactive | outcome [9]: inactive | outcome [10]: inactive | outcome [11]: inactive | outcome [13]: inactive | outcome [15]: inactive

O=C(O)Cn1c(=O)n(Cc2ccc(Br)cc2F)c(=O)c2ccc(Cl)cc21
outcome [1]: inactive | outcome [2]: inactive | outcome [3]: inactive | outcome [4]: inactive | outcome [5]: inactive | outcome [6]: inactive | outcome [7]: inactive | outcome [18]: inactive | outcome [8]: inactive | outcome [9]: inactive | outcome [10]: inactive | outcome [11]: inactive | outcome [13]: inactive | outcome [15]: inactive

COc1cc(C(=O)NC2CCN(C)CC2)ccc1Nc1ncc2c(n1)N(C1CCCC1)CC(F)(F)C(=O)N2C
outcome [1]: inactive | outcome [2]: inactive | outcome [16]: inactive | outcome [17]: inactive | AC50 [3]: 17.2 µM (active) | AC50 [4]: 10.2 µM (active) | AC50 [5]: 12 µM (active) | AC50 [6]: 4.47 µM (active) | AC50 [19]: 7.74 µM (active) | AC50 [7]: 19.2 µM (active) | outcome [18]: inactive | AC50 [8]: 18.6 µM (active) | AC50 [9]: 7.76 µM (active) | AC50 [10]: 18.6 µM (active) | AC50 [11]: 3.57 µM (active) | AC50 [12]: 13.5 µM (active) | AC50 [13]: 28.2 µM (active) | AC50 [15]: 7.45 µM (active)
